Results filed as inconclusive are left out. Active and inactive are the calls of the source. Rule for the calls: active = hit-call score of the fitted dose curve at least 0.9, where 1 is the maximum; inconclusive = response in the unintended direction; inactive = score below 0.9.
These compounds were tested against Cytochrome P450 2C19 (Homo sapiens) (UniProt P33261) (assay: NVS_ADME_hCYP2C19: NovaScreen (NVS) CYP450-related Enzyme Activity (ADME) Assay for human CYP2C19 (AID 2283113);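 note: potency for inhibition seen as loss of fluorescent signal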).
Outline: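 Compounds first screened in duplicate at 10 uM, then confirmed in concentration series. Insect-cell-expressed human CYP2C19 turned over a fluorogenic substrate, and fluorescence was read after 1 h. Inhibition taken as signal loss relative to acetonitrile.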

AC50, active:
CCCCCCCCCCCCCCC 10 µM
CCCCCCCCCCCCCCCCCC[N+](C)(C)Cc1ccccc1 1.8 µM
c1cc[nH]c1 0.992 µM
CC(C)CCOCCC(C)C 5 µM
Cc1ccc(N=Nc2c(O)ccc3ccccc23)c(C)c1 0.565 µM

Each compound was assayed against human AKT serine/threonine Kinase 1 (AKT1), AKT1 (gene 207) (UniProt P31749) (assay: NVS_ENZ_hAKT1: NovaScreen (NVS) Enzymatic Assay for human AKT serine/threonine Kinase 1 (AKT1) (AID 2283138)).
Sequence of human AKT serine/threonine Kinase 1 (AKT1), AKT1 (gene 207) (P31749 whole entry, looked up): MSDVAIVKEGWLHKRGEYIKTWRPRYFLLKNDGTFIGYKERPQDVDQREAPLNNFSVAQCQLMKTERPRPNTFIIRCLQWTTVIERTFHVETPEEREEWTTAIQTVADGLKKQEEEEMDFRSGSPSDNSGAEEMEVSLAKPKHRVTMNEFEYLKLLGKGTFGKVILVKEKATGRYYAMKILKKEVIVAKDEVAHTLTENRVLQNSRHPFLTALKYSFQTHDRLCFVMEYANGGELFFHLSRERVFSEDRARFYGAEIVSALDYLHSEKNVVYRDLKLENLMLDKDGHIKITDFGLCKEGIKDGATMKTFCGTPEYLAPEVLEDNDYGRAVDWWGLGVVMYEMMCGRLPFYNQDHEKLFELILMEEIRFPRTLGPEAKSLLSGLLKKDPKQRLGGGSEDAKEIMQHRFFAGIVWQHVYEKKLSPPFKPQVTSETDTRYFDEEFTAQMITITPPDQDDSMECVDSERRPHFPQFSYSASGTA
Outline: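 Compounds were first tested in duplicate at 25 uM, and those passing a threshold such as 30% inhibition were run in concentration-response to a maximum of 50 uM. Enzyme activity was measured after 1 h by fluorescence following substrate/product mobility-shift separation.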

outcome, inactive:
CCC(C)c1ccccc1O (centres undefined)
O=C(CCCN1CCC(O)(c2ccc(Cl)cc2)CC1)c1ccc(F)cc1
CCCCCCCCCCCCOS(=O)(=O)O

The compounds below were run against human Beta-secretase (BACE), BACE1 (gene 23621) (UniProt P56817) (assay: NVS_ENZ_hBACE: NovaScreen (NVS) Enzymatic Assay for human Beta-secretase (BACE) (AID 2283140);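 note: hits are inhibitors that reduce fluorescent substrate signal versus DMSO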).
Sequence of human Beta-secretase (BACE), BACE1 (gene 23621) (P56817 whole entry, looked up): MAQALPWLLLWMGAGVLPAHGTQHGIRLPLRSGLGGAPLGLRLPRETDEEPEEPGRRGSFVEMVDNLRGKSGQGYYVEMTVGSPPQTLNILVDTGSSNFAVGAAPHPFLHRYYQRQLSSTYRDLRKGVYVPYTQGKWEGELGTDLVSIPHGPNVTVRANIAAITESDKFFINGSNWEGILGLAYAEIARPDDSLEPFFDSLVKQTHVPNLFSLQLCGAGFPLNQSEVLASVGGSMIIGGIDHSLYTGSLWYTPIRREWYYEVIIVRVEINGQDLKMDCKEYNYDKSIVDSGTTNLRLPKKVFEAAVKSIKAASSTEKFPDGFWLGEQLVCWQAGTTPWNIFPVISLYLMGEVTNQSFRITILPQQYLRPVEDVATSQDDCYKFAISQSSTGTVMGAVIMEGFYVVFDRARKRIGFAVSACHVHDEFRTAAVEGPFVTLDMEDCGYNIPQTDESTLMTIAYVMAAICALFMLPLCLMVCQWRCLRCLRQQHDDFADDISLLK
Outline: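 Fluorescence intensity read-out of protease activity defines this endpoint; signal loss relative to DMSO baseline marks inhibition. Recombinant enzyme from SF9 cells, cell-free format, 1 h exposure. Single-concentration duplicate screen (25 uM) precedes concentration-series follow-up.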

outcome, inactive:
NS(=O)(=O)O
CN(Cc1cnc2nc(N)nc(N)c2n1)c1ccc(C(=O)N[C@@H](CCC(=O)O)C(=O)O)cc1
CCOC(C)=O
CNNCc1ccc(C(=O)NC(C)C)cc1

AC50, active:
CCCCCCCCCCCCOS(=O)(=O)O 2.91 µM
CCCCc1oc2ccccc2c1C(=O)c1cc(I)c(OCCN(CC)CC)c(I)c1 3.91 µM
